# Source: PubChem (National Center for Advancing Translational Sciences (NCATS))
# TGFb inhibitor: qHTS for Inhibitors of TGF-b | HepG2 CAGA-GFP TGF-b/SMAD3 reporter, GFP fluorescence, 18 h; TGF-beta stimulated, 500 pg/mL final | Potency, µM (series often up to 46.1 µM), without a hit: top-dose activity, negative = inhibition, usual class: inhibitors | 1.2% of 410,000 active | AID 588855, 2011; further: on the % scale 0 is the no-effect control and ±100 the full control effect; nearly all actives have a fitted effect of over 65% in size
#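 HEPG2 CAGA-GFP reporter cells (1000/well, DMEM with 1% FBS) received compounds, then recombinant TGF-beta at 500 pg/mL final for 18 hours at 37 degrees C. Per-cell GFP summed per well was normalised to unstimulated and stimulated DMSO controls before curve fitting.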
# KB-3-1 cytotox: qHTS assay for MDR1-selective chemotherapeutics: Primary screen using the parental adenocarcinoma cell KB-3-1. AID 1347075, 2019. Potency, µM (series often up to 46.1 µM), actives largely listed as cytotoxic. 1.4% of 400,000 active. KB-3-1 viability, CellTiter-Glo ATP luminescence, 72 h; further: on the % scale 0 is the no-effect control and ±100 the full control effect; nearly all actives have a fitted effect of over 60% in size
#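 Here the drug-naive KB-3-1 line serves as comparator for MDR sub-line selectivity; cells received compound titrations, 72 h at 37 °C, then CellTiter-Glo readout.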
# HepG2 tox: qHTS for Inhibitors of TGF-b: Cytotox Counterscreen | HepG2 CAGA-GFP viability, ATP luminescence, 18 h | Potency, µM (titrated, usually from 46.1 µM), for inactives: at the highest dose activity change, negative = cytotoxicity, hits mostly cytotoxic | 0.76% of 410,000 active
#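 CellTiter-Glo luminescence gave cytotoxicity after 18 hours at 37 degrees C. The cells were HepG2 CAGA-GFP in 1% FBS DMEM, stimulated with 500 pg/mL TGF-beta after compound addition. %Activity was normalised to no-cell wells (complete cell-killing) and DMSO (no toxicity), and curves were fitted and classified.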
# KB-V1 MDR tox: qHTS assay for MDR1-selective chemotherapeutics: Primary screen using the drug-selected MDR subline cells KB-V1; AID 1347076, 2019; 3.4% of 400,000 active; KB-V1 MDR cells viability, CellTiter-Glo, 72 h; Potency, µM (doses to about 46.1 µM), usual class: cytotoxic; further: on the % scale 0 is the no-effect control and ±100 the full control effect; nearly all actives have a fitted effect of over 60% in size
#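 Potencies derive from concentration-effect curves fitted to normalized luminescence (CellTiter-Glo) of KB-V1 cells treated for 72 h at 37 degrees C in phenol-red-free DMEM containing 10% FBS.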
# HT1080NT lethal: qHTS for induction of synthetic lethality in tumor cells producing 2HG: qHTS for the HT-1080-NT fibrosarcoma cell line | HT-1080-NT fibrosarcoma viability, CellTiter-Glo ATP luminescence, 48 h | AID 686970, 2013 | Potency, µM (doses to about 46.1 µM), inactives show at the highest dose activity, negative = less viability, hits mostly cytotoxic | 1.6% of 360,000 active;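 further: NT is the 2HG producing partner of a matched IDH1 knockdown line; 0% = DMSO-treated cells and -100% = media-only wells without cells; nearly all actives have a fitted effect of over 55% in size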
#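 Read-out is CellTiter-Glo luminescence after 10 minutes at room temperature, following 48 hours' compound treatment of HT-1080-NT cells (750 cells/well, RPMI, 5% FBS, 37 degrees C).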
# HT1080 IDH1KD tx: qHTS for induction of synthetic lethality in tumor cells producing 2HG: qHTS for the HT-1080-IDH1KD cell line; HT-1080 IDH1 knockdown viability, ATP luminescence, 48 h; Potency, µM (top dose mostly 46.1 µM), for inactives: at the top dose activity, negative = toxicity, actives largely listed as cytotoxic; 2% of 360,000 active;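 further: 0% = DMSO wells and -100% = cell-free medium wells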
#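 After a 2 h attachment period, IDH1KD HT-1080 cells took pin-transferred compound for 48 h at 37 °C; ATP-based luminescence after 10 min room-temperature reagent incubation reported viability.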
# The depositor's hits bear a star; i = inactive; ? = inconclusive; . = not tested or not shown; [ ] = another dose, or the depositor's remark. In the library only some 6.6% were active in any assay of this set; here they are far more common. The call rests on the fitted dose curve; in most records, active means well fitted curve in the direction sought with a large enough effect; inconclusive means small, poorly fitted or top-dose-only effect, or another doubt; inactive means no such curve, though single readings can be large; an effect the other way counts as inactive or inconclusive. Potency means the concentration at half of the fitted maximal effect.
SMILES,TGFb inhibitor,KB-3-1 cytotox,HepG2 tox,KB-V1 MDR tox,HT1080NT lethal,HT1080 IDH1KD tx
COc1ccc(OC)c(NC(=O)c2ccc3c(SCC(=O)O)c4c(nc3c2)CCCC4)c1,2%,i,-9%,i,.,.
COc1cccc(CNc2ccc3[nH]c(=O)[nH]c3c2)c1OCc1ccc(F)cc1,-15%,i,5%,i,-28%,1%
COc1ccc(Cn2c(=O)[nH]c3cc(C(=O)N4CCN(c5cc(Cl)ccc5C)CC4)ccc3c2=O)cc1,-8%,i,-5%,i,.,.
c1ccc(Nc2ccnc(Nc3ccccc3)n2)cc1,?,?,-29%,18µM*,-28%,?
CCOC(=O)C1CCCC(NS(=O)(=O)c2ccc(NC(C)=O)cc2)C1 (stereo not drawn),11µM*,i,-13%,i,-2%,1%
NC(=O)C1(Nc2ccc(-c3ccc(Br)cc3)cc2)CCCC1,-23%,i,-23%,i,-2%,-27%
CC(CC12CC3CC(CC(C3)C1)C2)NCc1ccccc1O (stereo not drawn),18µM*,i,16µM*,i,-16%,-13%
Cc1ccc2ncc(C(=O)NC(C)c3ccccc3)c(=O)n2c1 (stereo not drawn),-8%,i,-7%,i,.,.
Cc1ccc(-c2cc(C(=O)N3CCN(c4ccccc4)CC3)c3ccccc3n2)cc1C,?,.,-27%,.,.,.
O=C1C=C(c2ccc3[nH]ccc3c2)C[C@@H](c2ccc(Cl)cc2)C1,11µM*,i,-23%,i,?,?
COc1c(Cl)c(=O)oc2ccc(Cl)cc12,0%,i,-1%,i,2%,18%
Oc1ccc(Br)cc1/C=N/n1cnc2ccccc21,?,i,-51%,15µM*,-15%,?
CCOc1cc(C(c2c(C)[nH]n(-c3ccccc3)c2=O)c2c(C)[nH]n(-c3ccccc3)c2=O)ccc1O,11µM*,i,8.9µM*,?,.,.
N#Cc1ccc(NC2c3ccccc3CC2O)cc1 (stereo not drawn),-11%,?,0%,18µM*,-2%,-17%
Cc1ccc(C(=O)Cn2nnc3c(sc4nc5c(c(-c6ccccc6)c43)CCC5)c2=O)cc1,3%,i,-1%,i,11%,11%
NC(=O)NNC1=Nc2cccc3cccc1c23,-14%,i,-22%,i,-7%,-2%
CCN(CC)CCCNC(=O)c1cc(-c2ccc(Cl)c(Cl)c2)on1,?,i,16µM*,i,?,?
Clc1ccc(C(c2ccccc2)c2c[nH]c3ccccc23)s1 (stereo not drawn),?,?,-109%,i,.,.
O=C(c1ccc2c(c1)OCCO2)N1CCN(c2nc(-c3cccs3)nc3ccccc23)CC1,.,.,.,.,-19%,-11%
COc1ccc(-c2cc(C(F)(F)F)nc(SCC(=O)NCc3cccs3)n2)cc1,-4%,i,-25%,18µM*,-14%,?
CN(CC(=O)Nc1cccc(F)c1)C(=O)c1ccc(C(=O)c2ccccc2)cc1,14%,i,-7%,i,-9%,-11%
COCCNC(=O)c1cc2c(=O)n3cccc(C)c3nc2n1C,-28%,3.3µM*,-34%,5.8µM*,24%,-2%
O=C(NC1CC1)C1CCCN1S(=O)(=O)c1ccc2ccccc2c1 (stereo not drawn),-15%,16µM*,-2%,?,-9%,-22%
COc1ccc(-c2cc3nc(-c4ccccc4)cc(N4CCC5(CC4)OCCO5)n3n2)cc1,-1%,i,-41%,i,-10%,3%
COc1cc(-c2nc(Cn3nnc(C(=O)Nc4ccc(C)cc4C)c3C)c(C)o2)cc(OC)c1OC,12%,i,-6%,i,.,.
